What is called viability is a read-out of living cells in per cent, often relative to untreated cells. The term inhibition denotes the relative decrease from the control value, in per cent.

Assay [1] can be described thus: reducers of endogenous Her2 protein level, primary screen, SKBR3 breast tumor cells, AlphaScreen, ATP viability (AID 461;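 active = Her2 level under about 52% in both replicate screens, with viability over 70% of control, limit read from the data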;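 for Her2 level: lower value means less Her2 protein in the cells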;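 for viability: percent of carrier control wells set as 100% viability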). Conditions: 18-24 h, measured here: SKBR3 viability, ATP luminescence, at 10 µM.
Assay [2] has as its target Receptor tyrosine-protein kinase erbB-2 (Homo sapiens) (UniProt P04626). The assay is described as above. Conditions: 18-24 h, at 10 µM, stronger effect = lower value.
A short description of assay [3]: SK-BR-3 cell growth inhibitors, pilot screen, 24 h, human (AID 572;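 active = viability at or below 10% of carrier control in both of two separate runs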;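 note: compound exposure lasted between 18 and 24 h rather than exactly 24 h; 100% = carrier-treated control wells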). Conditions: SK-BR-3 viability, CellTiter-Glo luminescence, at 10 µM, stronger effect = lower value.
Assay [4] in a line: HUVEC growth inhibition – cell-based, human, primary screen (AID 575;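 active = viability at or below 30% in both replicate assays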;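 note: 100% = median of untreated cell wells with 0.1% DMSO on each plate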). Conditions: HUVEC proliferation, CellTiter-Glo luminescence, 72 h; at 10 µM; stronger effect = lower value.
Assay [5] can be described thus: growth inhibitors of H69AR lung tumor, primary screen, human, duplicate replicates (AID 580;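 active = viability at or under a set limit in both replicates, limit being median viability minus 3 SD, cut at about 48% in these data, passing the limit was not always enough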;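 note: 100% = mean luminescence of untreated wells and 0% = no signal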). Conditions: H69AR lung tumor cells viability, ATP luminescence, 72 h; at 10 µM; stronger effect = lower value.
Assay [6] is described as follows: 384-well plate pilot, post-Golgi transport modulator project, inhibition of yeast transport mutant growth (AID 636; in the data active = inhibition above about 31%). Conditions: absorbance 615 nm, about 18 h, stronger effect = higher value.
Assay [7] can be described thus: growth suppression of yeast trafficking mutant, preliminary HTS, modulators of trafficking downstream of Golgi apparatus project, 1536-format plate, OD 615 nm (AID 637; in the data active = inhibition above about 30%). Conditions: yeast transport mutant growth, absorbance 615 nm, 18 h; stronger effect = higher value.
A short description of assay [8]: OD615 S. cerevisiae growth inhibition, permissive medium, pilot counter-assay, permissive growth control for S. cerevisiae lifespan shortening project (AID 705;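 active = growth inhibition above 25% in both replicates, a cutoff set 3 SD above the mean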). Conditions: OD615, 24 h, at 10 µM, stronger effect = higher value.
Assay [9] can be described thus: Restrictive medium S. cerevisiae growth inhibition, OD615, pilot screen of yeast lifespan reduction project, restrictive growth control (AID 706;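 active = growth inhibition above a set limit, 3 SD over mean compound inhibition, in both replicates, cut at about 43% in these data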;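 note: modified DeaD lifespan yeast strain shifted to restrictive glucose medium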). Conditions: OD615, 48 h, at 10 µM, stronger effect = higher value.
Assay [10] is described as follows: viability gain of MRP-1-high H69AR cells under doxorubicin, pilot screen, MRP-1 activator project, CellTiter-Glo, duplicate (AID 807;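 active = viability increase at or above a cutoff of the median across tested compounds plus 3 SD, cut at about 8.5% in these data, passing the limit was not always enough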;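 note: compound pretreatment 18-22 h then 72 h combined with doxorubicin; 0% = doxorubicin alone and 100% = vehicle without doxorubicin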). Conditions: H69AR viability with doxorubicin, CellTiter-Glo luminescence; at 10 µM; stronger effect = higher value.
Assay [11] can be described thus: growth suppression of beta-catenin knockout HCT116, pilot screen, human colon tumor cells (AID 823;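 active = cell viability at or below a set limit in both duplicate runs, the limit being the all-compound median minus 4 SD, cut at about 23% in these data, passing the limit was not always enough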;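 note: 0% = wells killed by 20 µM Hyamine and 100% = untreated DMSO cell wells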). Conditions: CellTiter-Glo, 60 h, at 10 µM, stronger effect = lower value. In general terms: In ATP-based viability assays light output follows the ATP content of the culture.
Assay [12] can be described thus: growth suppression of PTEN-deleted HCT116, pilot screen, cell-based, HCT116 clonal line, CellTiter-Glo (AID 824;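 active = viability at or below 27.92% in each of two runs, the all-compound median minus 4 SD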;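 note: 0% = 20 µM Hyamine control and 100% = vehicle cell control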). Conditions: 60 h, at 10 µM, stronger effect = lower value.
A short description of assay [13]: inhibitors of the yeast RAM network, pilot screen, dse1pr::URA3 reporter, 5-FOA selection (AID 869).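 Note: 0% = DMSO wells with no growth and 100% = 10 µM 1-NA-PP1 with full growth; RAM network block rescues cells from 5-FOA so hits raise OD615 growth.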 Conditions: S. cerevisiae dse1pr::URA3 5-FOA growth, OD615, 2 d; at 10 µM; stronger effect = higher value; strain carries analog-sensitive mutant Cbk1 kinase.
The nature of assay [14]: RAM signaling pathway blockade in yeast – S. cerevisiae, Pdr1DBD-CYC8 efflux-inhibited sensitized strain, primary screen (AID 1298;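 active = RAM network inhibition above 8.4% in each of two replicates, 3 SD over the compound average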;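 note: 0% = DMSO untreated cells without growth and 100% = 10 µM 1-NA-PP1 full growth; higher means more yeast growth rescued from 5-FOA killing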). Conditions: S. cerevisiae cbk1-as DSE1-URA3 strain, 5-FOA growth OD615, 2 d; at 50 µM; stronger effect = higher value.
A short description of assay [15]: reversal of MRP1-mediated doxorubicin resistance, pilot screen, H69AR cells, doxorubicin co-treatment (AID 601;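 active = viability loss from added drug above about 55%, and viability with drug at most 40%, in both replicates, limit read from the data, passing the limit was not always enough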). Conditions: CellTiter-Glo, 72 h, at 10 µM; for differential viability (reversal): stronger effect = higher value.
The mark [16] stands for this setting: H69AR cells + 2 uM doxorubicin, measured here: viability with 2 uM doxorubicin, stronger effect = lower value.
[17] abbreviates: H69AR cells, compound alone cytotoxicity.

Each structure is given as a SMILES string. Results filed as inconclusive are left out. Active and inactive are the calls of the source.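 Rule for the calls, unless noted: active = inhibition over a set limit, the all-compound mean plus 3 SD, in both replicate runs; inconclusive = over that limit in just one replicate run; inactive = at or under that limit in both runs.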

Receptor tyrosine-protein kinase erbB-2 (Homo sapiens), sequence (P04626 whole entry, looked up): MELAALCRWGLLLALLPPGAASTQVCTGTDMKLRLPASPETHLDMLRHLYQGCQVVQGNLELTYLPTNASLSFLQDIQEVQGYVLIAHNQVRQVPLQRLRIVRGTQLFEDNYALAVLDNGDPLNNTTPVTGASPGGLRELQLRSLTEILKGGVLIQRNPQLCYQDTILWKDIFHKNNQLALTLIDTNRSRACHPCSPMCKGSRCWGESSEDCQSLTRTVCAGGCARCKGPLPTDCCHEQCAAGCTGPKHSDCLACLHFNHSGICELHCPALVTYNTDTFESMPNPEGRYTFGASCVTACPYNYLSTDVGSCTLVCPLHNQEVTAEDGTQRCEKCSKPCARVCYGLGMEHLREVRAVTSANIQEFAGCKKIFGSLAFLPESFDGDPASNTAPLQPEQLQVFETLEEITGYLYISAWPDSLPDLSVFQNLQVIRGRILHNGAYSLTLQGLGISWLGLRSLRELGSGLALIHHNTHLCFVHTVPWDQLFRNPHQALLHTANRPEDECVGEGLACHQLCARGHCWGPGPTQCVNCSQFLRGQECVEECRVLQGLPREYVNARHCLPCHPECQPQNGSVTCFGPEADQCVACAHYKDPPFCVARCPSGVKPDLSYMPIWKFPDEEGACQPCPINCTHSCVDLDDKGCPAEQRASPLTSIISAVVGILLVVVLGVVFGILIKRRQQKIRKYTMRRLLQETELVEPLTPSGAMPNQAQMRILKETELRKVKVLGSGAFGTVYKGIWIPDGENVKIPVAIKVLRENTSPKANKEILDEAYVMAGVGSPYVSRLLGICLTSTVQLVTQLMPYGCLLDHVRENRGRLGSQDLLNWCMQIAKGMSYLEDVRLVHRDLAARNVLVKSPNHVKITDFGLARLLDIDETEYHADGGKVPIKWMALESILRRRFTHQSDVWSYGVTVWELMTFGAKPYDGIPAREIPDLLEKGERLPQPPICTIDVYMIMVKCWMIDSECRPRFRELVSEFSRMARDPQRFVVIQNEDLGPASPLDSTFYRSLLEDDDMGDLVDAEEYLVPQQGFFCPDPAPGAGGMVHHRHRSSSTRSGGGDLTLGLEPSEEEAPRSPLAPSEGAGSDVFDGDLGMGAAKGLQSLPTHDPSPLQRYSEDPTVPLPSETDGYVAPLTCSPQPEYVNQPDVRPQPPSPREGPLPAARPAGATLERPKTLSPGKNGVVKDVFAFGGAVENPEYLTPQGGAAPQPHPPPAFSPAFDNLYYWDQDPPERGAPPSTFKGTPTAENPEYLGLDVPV

In the case of `CCOC(=O)c1cc2c(=O)n3ccccc3nc2n(CC2CCCO2)c1=NC(C)=O` (stereo not given), the viability in assay [1] is 99%; in assay [3] it was 99% (inactive); in [4] it was 102% (inactive); in assay [5], 81.1% (inactive); in [11], 97.6% (inactive); in [12], 93.8% (inactive). Moreover, in assay [2], the Her2 level is 95.5% (inactive). Besides, the inhibition was -6.71% (inactive) in assay [6], -2.22% (inactive) in [7] and 0.525% (inactive) in assay [13]. Further, the growth inhibition in assay [8] was -22.2% (inactive); in [9], -17.4% (inactive). Moreover, the viability increase in [10] is 0.08% (inactive). Besides, the RAM network inhibition in assay [14] was 3.93% (inactive).

Turning to `CC1CC(C)CN(Cc2nc3c(c(=O)n(C)c(=O)n3C)n2Cc2ccccc2Cl)C1` (stereo not given), the viability in [1] was 87.5%; in assay [3], 87.5% (inactive); in [4], 97.8% (inactive); in assay [5], 89.5% (inactive); in assay [11], 102% (inactive); in assay [12], 97.8% (inactive). For the same compound, the Her2 level in assay [2] is 104% (inactive). For the same compound, the inhibition in assay [6] was -3.2% (inactive); in assay [7], 0.67% (inactive); in [13], 0.655% (inactive). Also, the figures for the growth inhibition in assay [8] and in [9] were 2.67% (inactive) and -4.42% (inactive), respectively. For the same compound, in assay [10], the viability increase was -1.15% (inactive). Further, in assay [14], the RAM network inhibition is 3.22% (inactive).

Take `CCN1CCN(c2ncnc3c2cnn3-c2ccc(C)cc2C)CC1`: the viability was 85.5% in assay [1]; 85.5% (inactive) in assay [3]; 99.8% (inactive) in assay [4]; 73.7% (inactive) in [5]; 85.1% (inactive) in assay [11]; 81.6% (inactive) in assay [12]. In addition, the Her2 level in assay [2] was 96% (inactive). Further, the inhibition was -6.4% (inactive) in [6], 7.7% (inactive) in assay [7] and 0.395% (inactive) in [13]. In addition, the values for the growth inhibition in [8] and in [9] were -5.99% (inactive) and -11% (inactive), respectively. Besides, the viability increase in [10] is -6.88% (inactive). Moreover, the RAM network inhibition in assay [14] is 0.63% (inactive).

As to `CC1CCN(Cc2ccc(NC(=O)C3CCN(c4nnc(-n5cccc5)s4)CC3)cc2)CC1`, the viability was 86.5% in assay [1]; 86.5% (inactive) in assay [3]; 4.64% (active) in assay [4]; 78.5% (inactive) in assay [5]; 79.5% in assay [15] (setting [16]); 78.5% in [15] (setting [17]). In addition, the Her2 level in assay [2] was 90.5% (inactive). For the same compound, in assay [15] (H69AR cells + 2 uM doxorubicin), the differential viability (reversal) is -1.01% (inactive). In addition, the results for the inhibition in assay [6], in assay [7] and in assay [13] were -4.27% (inactive), 1.33% (inactive) and 0.695% (inactive), respectively. Also, the growth inhibition was 3.76% (inactive) in assay [8] and 2.38% (inactive) in [9]. Besides, the viability increase in assay [10] was -2.95% (inactive). In addition, the RAM network inhibition in assay [14] is 4.34% (inactive).

In the case of `COC(=O)c1cn(NC(=O)c2cccnc2)c(=O)c2ccccc12`, the viability is 88% in [1]; 88% (inactive) in [3]; 101% (inactive) in assay [4]; 103% (inactive) in assay [5]; 100% in [15] (setting [16]); 103% in assay [15] (setting [17]). Moreover, the values for the viability in assay [11] and in assay [12] were 101% (inactive) and 99% (inactive), respectively. Moreover, in assay [2], the Her2 level is 84% (inactive). Moreover, the differential viability (reversal) in assay [15] (H69AR cells + 2 uM doxorubicin) was 2.79% (inactive). Besides, the results for the inhibition in assay [6], in [7] and in assay [13] were -7.26% (inactive), 1.11% (inactive) and 0.92% (inactive), respectively. For the same compound, the values for the growth inhibition in assay [8] and in [9] were -2.23% (inactive) and 0.94% (inactive), respectively. For the same compound, the RAM network inhibition in [14] is 5.05% (inactive).

Regarding `CC(C)CCSc1nc2c(c(=O)[nH]c(=O)n2C)n1CCCc1ccccc1`, the viability in assay [1] is 87.5%; in [3], 87.5% (inactive); in [4], 46.7% (inactive); in assay [15] (setting [16]), 58.9%; in assay [15] (setting [17]) it was 50%; in assay [11], 68.8% (inactive). The viability in assay [12] was 59.1% (inactive). For the same compound, the Her2 level in assay [2] was 71% (inactive). The differential viability (reversal) in assay [15] (H69AR cells + 2 uM doxorubicin) is -8.95% (inactive). The results for the inhibition in assay [6], in [7] and in assay [13] were -3.73% (inactive), 4.17% (inactive) and 3.84% (inactive), respectively. Also, the growth inhibition was -11.8% (inactive) in assay [8] and -9.37% (inactive) in assay [9]. Besides, the viability increase in assay [10] was -4.55% (inactive). Besides, the RAM network inhibition in [14] was 9.02% (inactive).

Take `Cc1c(C(=O)Nc2nnc(C(F)(F)F)s2)oc2ccccc12`: the viability was 91.5% in assay [1]; 91.5% (inactive) in assay [3]; 51% (inactive) in assay [4]; 84.8% (inactive) in [5]; 93.1% in assay [15] (setting [16]); 84.8% in assay [15] (setting [17]). In [12], the viability is 65.5% (inactive). For the same compound, in assay [2], the Her2 level was 81.5% (inactive). In assay [15] (H69AR cells + 2 uM doxorubicin), the differential viability (reversal) is -8.24% (inactive). Further, the figures for the inhibition in [6], in assay [7] and in [13] were -6% (inactive), -3.33% (inactive) and 2.56% (inactive), respectively. Further, the growth inhibition in assay [8] is -4.23% (inactive); in assay [9], 13.6% (inactive). Moreover, the RAM network inhibition in assay [14] was 4.2% (inactive).

Take `COc1ccc(-n2ncc3c(N4CCN(c5cccc(C)c5C)CC4)ncnc32)cc1`: the viability in [1] was 88%; in assay [3], 88% (inactive); in [4], 11.3% (active); in assay [5], 27.1% (active); in [15] (setting [16]), 21.7%; in assay [15] (setting [17]) it was 27.1%. Further, the Her2 level in assay [2] is 79% (inactive). The differential viability (reversal) in assay [15] (H69AR cells + 2 uM doxorubicin) was 5.39% (inactive). In addition, the inhibition in assay [6] is -2.4% (inactive); in assay [7], -2.17% (inactive); in assay [13], 1.51% (inactive). Also, the growth inhibition in assay [8] was -5% (inactive); in assay [9], -6.91% (inactive). For the same compound, the viability increase in [10] is -7.5% (inactive). In addition, the RAM network inhibition in assay [14] is 7.15% (inactive).

Take `Cc1ccc(C)c(N2CCN(C(=O)c3cc4ccccn4n3)CC2)c1`: the viability in assay [1] was 91%; in assay [3] it was 91% (inactive); in assay [4], 90.1% (inactive); in [5], 99.8% (inactive); in [11], 91.7% (inactive); in assay [12], 92.5% (inactive). For the same compound, the Her2 level in [2] is 85% (inactive). Also, the inhibition was -4.74% (inactive) in [6], 8.33% (inactive) in assay [7] and 0.805% (inactive) in assay [13]. Also, the growth inhibition in assay [8] is -8.86% (inactive); in assay [9], 0.2% (inactive). The viability increase in assay [10] was -2.11% (inactive). Also, the RAM network inhibition in [14] is 10.8% (inactive).

Turning to `Cc1noc(/C=C/N(C)C)c1S(=O)(=O)N1CCCC(C(=O)NC2CCCCC2)C1` (stereo not given), the viability was 99% in assay [1]; 99% (inactive) in assay [3]; 75.7% (inactive) in [4]; 88.6% (inactive) in assay [5]; 105% in [15] (setting [16]); 88.6% in assay [15] (setting [17]). Also, the viability in assay [11] is 93% (inactive); in assay [12], 88.4% (inactive). The Her2 level in [2] was 99.5% (inactive). Also, in assay [15] (H69AR cells + 2 uM doxorubicin), the differential viability (reversal) is -16.5% (inactive). Besides, the inhibition in assay [6] was -3.07% (inactive); in assay [7] it was -3.5% (inactive); in [13], 0.78% (inactive). The values for the growth inhibition in assay [8] and in [9] were 2.12% (inactive) and -9.03% (inactive), respectively. Moreover, the RAM network inhibition in [14] is 5.71% (inactive).

Regarding `CN(C)c1ccc(C(=O)Nc2nnc(-c3ccc(Cl)cc3)o2)cc1`, the viability in assay [1] was 92%; in [3], 92% (inactive); in assay [4] it was 13.4% (active); in assay [15] (setting [16]), 81.2%; in [15] (setting [17]), 47.8%; in assay [11], 26.8% (inactive). In addition, the viability in [12] is 25.2% (active). The Her2 level in [2] was 75.5% (inactive). In addition, the differential viability (reversal) in assay [15] (H69AR cells + 2 uM doxorubicin) was -33.4% (inactive). Also, the inhibition in [6] was 29.9% (inactive); in assay [7], 21.5% (inactive); in [13], 1.5% (inactive). Moreover, the growth inhibition is 5.56% (inactive) in assay [8] and -19.4% (inactive) in [9]. Moreover, the viability increase in [10] was -3.93% (inactive). In assay [14], the RAM network inhibition was 2.45% (inactive).
